These results are taken from PubChem BioAssay (Tox21).

Assay [1] is described as follows: Human pregnane X receptor (PXR) small molecule agonists, qHTS cell viability counter screen (AID 1346977). Also: nearly all actives have a fitted effect of over 50% in size. Put shortly: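 Measures live-cell protease fluorescence (CellTiter-Fluor) in PXR-Luc HepG2 cells treated 24hr with compounds at 37C. Cells had 5hr to attach before pin transfer of DMSO solutions.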
(In general: Quantitative high-throughput screening tests each substance at several concentrations.)

Assay [2] is described as follows: Caspase-3/7 induction in HepG2 cells by small molecules, qHTS assay (AID 1346978). Also: nearly all actives have a fitted effect of over 15% in size. Also: potency is read from the fitted curve at half-maximal effect. The gist of the method:
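Wild-type HepG2 cells (2,000/well) were settled 5 h at 37 C, 5% CO2, then exposed to compounds in DMSO for 17 h. Caspase-3/7 activity was read by luminescence 30 min after adding Caspase-Glo 3/7 reagent at room temperature.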

Assay [3] in a line: Caspase-3/7 induction in CHO-K1 cells by small molecules, qHTS cell viability counter screen (AID 1346979). Also: nearly all actives have a fitted effect of over 35% in size. Also: potency is read from the fitted curve at half-maximal effect. Put shortly:
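In the same wells as the caspase read, viability of compound-treated wild-type CHO-K1 cells was assessed using CellTiter-Fluor, added after 16hr at 37C and measured by fluorescence following 1hr further incubation.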

The nature of assay [4]: Caspase-3/7 induction in CHO-K1 cells by small molecules, qHTS assay (AID 1346980). Also: nearly all actives have a fitted effect of over 15% in size. The gist of the method: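 Wild-type cells were seeded at 1,500 per well and settled 5 hr at 37 C, 5% CO2, then exposed to DMSO-dissolved compounds for 17 hr. Caspase-Glo 3/7 reagent was added, and luminescence was read after 30min at room temperature.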
Assay [5] is described as follows: Caspase-3/7 induction in HepG2 cells by small molecules, qHTS cell viability counter screen (AID 1346981). Also: series mostly up to about 92 µM; nearly all actives have a fitted effect of over 30% in size. Put shortly: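 HepG2, WT, 2,000 cells/well; 5 hr pre-incubation 37 C/5% CO2; compound pin-transferred from DMSO; 16 hr exposure; CellTiter-Fluor, 1 hr; fluorescence read.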
For assay [6], the target named is Nuclear receptor subfamily 1 group I member 2 (Homo sapiens) (UniProt O75469). In words: Human pregnane X receptor (PXR) small molecule agonists, qHTS assay (AID 1346982). Also: nearly all actives have a fitted effect of over 35% in size. Also: potency is read from the fitted curve at half-maximal effect. Put shortly:
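Luciferase signal from ONE-Glo (30 min, room temperature) measured activation of hPXR-driven CYP3A4 reporter expression in PXR-Luc HepG2 cells treated with compounds for 24 hr at 37 C.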

Assay [7] addresses Acetylcholinesterase (Homo sapiens) (UniProt P22303). Nature of the assay: Acetylcholinesterase (AChE) small molecule antagonists: colormetric cell-based qHTS assay (AID 1347395; calls by dose curve; also: nearly all actives have a fitted effect of over 30% in size). The gist of the method: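 Endogenous AChE of human neuroblastoma SH-SY5Y cells was measured with an Ellman-type DTNB/acetylthiocholine mix. Compound pretreatment lasted 30 min at 37 C; substrate reaction ran 90 min at 37 C.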

For assay [8] the target is unchanged. Nature of the assay: Acetylcholinesterase (AChE) small molecule antagonists: enzyme-based qHTS assay (AID 1347397; calls by dose curve; also: nearly all actives have a fitted effect of over 55% in size; also: potency is read from the fitted curve at half-maximal effect). The conditions noted are these: Potency: AChE enzyme activity inhibition. The gist of the method:
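Recombinant human AChE, dispensed at 50 mU/mL, was preincubated with Tox21 10K compounds or DMSO vehicle for 30 min at room temperature. DTNB plus acetylthiocholine was then added, and thiocholine was measured colorimetrically after a further 10 min.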

The target is the same in assay [9]. In words: Acetylcholinesterase (AChE) small molecule antagonists: fluorescence cell-based qHTS assay (AID 1347398; calls by dose curve; also: nearly all actives have a fitted effect of over 50% in size). To be noted: Potency: AChE activity. Put shortly: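 Human SH-SY5Y cells were plated overnight at 37 C, exposed to compound for 30 min at 37 C, 5% CO2, then given acetylthiocholine plus Thiolite Green for 40 min at room temperature; thiocholine fluorescence (Ex/Em 490/520 nm) reports endogenous AChE activity.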

The target is the same in assay [10]. Nature of the assay: Acetylcholinesterase (AChE) small molecule antagonists: enzyme-based qHTS assay with human liver microsomes (AID 1347399; calls by dose curve; also: nearly all actives have a fitted effect of over 60% in size). To be noted: Potency: qHTS inhibition. The gist of the method: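 Recombinant human AChE (50 mU/mL in the enzyme mix) and human liver microsomes (0.25 mg/mL final) were preincubated with compound and NADPH (0.25 mg/mL final) for 30 min at 37 C. Acetylthiocholine/DTNB was then added; thiocholine was read colorimetrically after 10 min at room temperature.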

The target of assay [11] is Cytochrome P450 2D6 (Homo sapiens) (UniProt P10635). In words: Cytochrome P450 Family 2 Subfamily D Member 6 (CYP2D6) small molecule antagonists: luciferase reporter qHTS assay (AID 1671196). Also: nearly all actives have a fitted effect of over 50% in size. Also: potency is read from the fitted curve at half-maximal effect. Put shortly: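 Read-out is luminescence from luciferin formed by CYP2D6 turnover of a proluciferin substrate, recorded as relative luminescence units. Reactions ran 1 h at room temperature after NADPH regeneration solution was added.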
Chain of Cytochrome P450 2D6 (Homo sapiens) (P10635 whole entry, looked up): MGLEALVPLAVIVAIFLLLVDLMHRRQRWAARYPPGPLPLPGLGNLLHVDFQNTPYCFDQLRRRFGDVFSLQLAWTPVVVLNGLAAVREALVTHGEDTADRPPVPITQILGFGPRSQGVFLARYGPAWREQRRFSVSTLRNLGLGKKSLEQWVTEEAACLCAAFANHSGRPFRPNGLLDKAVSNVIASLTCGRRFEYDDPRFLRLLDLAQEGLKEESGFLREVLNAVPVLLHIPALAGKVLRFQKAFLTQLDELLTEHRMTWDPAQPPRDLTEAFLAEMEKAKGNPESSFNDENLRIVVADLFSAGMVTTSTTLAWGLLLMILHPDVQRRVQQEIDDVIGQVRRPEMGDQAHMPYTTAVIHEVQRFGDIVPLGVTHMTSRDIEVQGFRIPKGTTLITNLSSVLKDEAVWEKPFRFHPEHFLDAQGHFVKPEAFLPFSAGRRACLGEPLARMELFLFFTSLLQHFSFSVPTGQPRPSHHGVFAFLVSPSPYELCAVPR
Background: Reporter assays use an easily measured gene product as a stand-in for the process of interest.

Assay [12] concerns the target Cytochrome P450 2C19 (Homo sapiens) (UniProt P33261). Nature of the assay: Cytochrome P450 Family 2 Subfamily C Member 19 (CYP2C19) small molecule antagonists: luciferase reporter qHTS assay (AID 1671197). Also: nearly all actives have a fitted effect of over 65% in size. Also: potency is read from the fitted curve at half-maximal effect. Put shortly:
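Light output is proportional to CYP2C19 activity: proluciferin substrate is converted to luciferin, then detected by a luciferin detection reagent that also stops the 1 h, 37C NADPH-driven reaction. Ketoconazole serves as positive control.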

Assay [13] deals with Cytochrome P450 1A2 (Homo sapiens) (UniProt P05177). Nature of the assay: Cytochrome P450 Family 1 Subfamily A Member 2 (CYP1A2) small molecule antagonists: luciferase reporter qHTS assay (AID 1671199). Also: nearly all actives have a fitted effect of over 50% in size. Also: potency is read from the fitted curve at half-maximal effect. The gist of the method: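 P450-Glo CYP1A2, 1536-well qHTS: enzyme/proluciferin substrate + cpd (DMSO), 10 min RT; NADPH regen, 1 h RT; detection reagent, 20 min; luminescence, RLU.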
Chain of Cytochrome P450 1A2 (Homo sapiens) (P05177 whole entry, looked up): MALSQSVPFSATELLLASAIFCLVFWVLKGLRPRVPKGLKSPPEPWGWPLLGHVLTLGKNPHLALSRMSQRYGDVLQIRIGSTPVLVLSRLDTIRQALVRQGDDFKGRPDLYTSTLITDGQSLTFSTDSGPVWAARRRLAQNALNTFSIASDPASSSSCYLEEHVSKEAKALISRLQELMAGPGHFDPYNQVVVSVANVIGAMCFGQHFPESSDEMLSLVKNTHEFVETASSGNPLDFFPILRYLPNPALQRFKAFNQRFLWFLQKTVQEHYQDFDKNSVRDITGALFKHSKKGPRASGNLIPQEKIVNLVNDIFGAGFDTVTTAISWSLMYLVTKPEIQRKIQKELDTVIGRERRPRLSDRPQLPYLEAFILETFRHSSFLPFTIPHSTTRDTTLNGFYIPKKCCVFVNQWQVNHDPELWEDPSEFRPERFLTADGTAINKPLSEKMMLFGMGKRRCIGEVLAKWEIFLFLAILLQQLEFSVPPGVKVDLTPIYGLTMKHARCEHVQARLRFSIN

In assay [14] the target is Voltage-gated inwardly rectifying potassium channel KCNH2 (Homo sapiens) (UniProt Q12809). In words: Human Ether-a-go-go-Related Gene (hERG) channel small molecule antagonists: fluorescence cell-based qHTS assay (AID 1671200). Put shortly:
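Quantitative HTS in hERG-U2OS cells: thallium entry through the channel reports activity, read as continuous 480/540 nm fluorescence over 2 min after stimulus addition.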
(The hERG channel carries a current that helps repolarise heart muscle cells.)

For assay [15], the target named is Cytochrome P450 3A4 (Homo sapiens) (UniProt P08684). Nature of the assay: Cytochrome P450 Family 3 Subfamily A Member 4 (CYP3A4) small molecule antagonists: luciferase reporter qHTS assay (AID 1671201). The gist of the method:
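Inhibition of CYP3A4 is measured as loss of light: the enzyme converts a proluciferin substrate to luciferin, detected luminescently. Reaction ran 1 h at room temperature with NADPH regeneration after a 10 min compound preincubation.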

Assay [16] has as its target Cytochrome P450 2C9 (Homo sapiens) (UniProt P11712). In words: Cytochrome P450 Family 2 Subfamily C Member 9 (CYP2C9) small molecule antagonists: luciferase reporter qHTS assay (AID 1671198). Also: nearly all actives have a fitted effect of over 50% in size. Also: potency is read from the fitted curve at half-maximal effect. Put shortly:
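CYP2C9 activity was measured with a P450-Glo proluciferin substrate. Enzyme–substrate mix was held with compound for 10 min at room temperature, then NADPH regeneration solution was added for 1 h at 37C. Luciferin product was read as luminescence.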

Assay [17] concerns the target Nuclear receptor subfamily 1 group I member 2 (Rattus norvegicus) (UniProt Q9R1A7). In words: Rat pregnane X receptor (rPXR) activation by small molecules, qHTS assay (AID 1346983). Also: nearly all actives have a fitted effect of over 20% in size. The conditions noted are these: rPXR luciferase reporter cells, One-Glo luminescence, 24 h; stronger effect = higher value. The gist of the method:
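Cell-based rPXR luciferase reporter assay, 2,000 cells per well, rested 5hr at 37 C before compound addition in DMSO, then 24 hr at 37 C. One-Glo reagent was added and luminescence read after 30 min at room temperature.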

For assay [18], the target named is Nuclear receptor subfamily 1 group I member 2 (Homo sapiens) (UniProt O75469). In words: CYP3A4 induction through human pregnane X receptor (PXR) by small molecules, qHTS assay (AID 1346984). Also: nearly all actives have a fitted effect of over 40% in size. The gist of the method:
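Luminescence readout: luciferase signal after One-Glo (30 min, room temperature), following 3 h at 37C with 3uM final Luciferin-IPA P450 substrate. Cells were DPX-2 (HepG2, PXR/CYP3A4-luc co-transfected) dosed for 24 h.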

Assay [19] shares this target. Nature of the assay: Human pregnane X receptor (PXR) activation by small molecules, qHTS assay (AID 1346985). Also: nearly all actives have a fitted effect of over 40% in size. The gist of the method: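 DPX-2 cells (HepG2 co-transfected with a PXR response element and a CYP3A4-promoter luciferase construct) were seeded at 2,000 per well, rested 5 hr at 37C, then exposed to DMSO-dissolved compounds for 24 hr. Activation was read as luciferase luminescence.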

Several values for one entry are separate records, joined by “and”; a condition that tells them apart may be missing. Equal entries are not always repeated. Records with an inconclusive call do not appear. Some structures have more than one record in an assay (separate samples or runs), and their calls can disagree. Activity calls are given as the source filed them. Unless noted, calls follow the shape of the dose curve; as a rule, active = well fitted curve in the direction sought with a large enough effect in the repeat runs; inconclusive = weak or mixed curves; inactive = no such curve, though single readings can be large; an effect the other way counts as inactive or inconclusive.
% is scaled to controls: 0 for no effect and ±100 for the full control effect.

Chain of Acetylcholinesterase (Homo sapiens) (P22303 whole entry, looked up): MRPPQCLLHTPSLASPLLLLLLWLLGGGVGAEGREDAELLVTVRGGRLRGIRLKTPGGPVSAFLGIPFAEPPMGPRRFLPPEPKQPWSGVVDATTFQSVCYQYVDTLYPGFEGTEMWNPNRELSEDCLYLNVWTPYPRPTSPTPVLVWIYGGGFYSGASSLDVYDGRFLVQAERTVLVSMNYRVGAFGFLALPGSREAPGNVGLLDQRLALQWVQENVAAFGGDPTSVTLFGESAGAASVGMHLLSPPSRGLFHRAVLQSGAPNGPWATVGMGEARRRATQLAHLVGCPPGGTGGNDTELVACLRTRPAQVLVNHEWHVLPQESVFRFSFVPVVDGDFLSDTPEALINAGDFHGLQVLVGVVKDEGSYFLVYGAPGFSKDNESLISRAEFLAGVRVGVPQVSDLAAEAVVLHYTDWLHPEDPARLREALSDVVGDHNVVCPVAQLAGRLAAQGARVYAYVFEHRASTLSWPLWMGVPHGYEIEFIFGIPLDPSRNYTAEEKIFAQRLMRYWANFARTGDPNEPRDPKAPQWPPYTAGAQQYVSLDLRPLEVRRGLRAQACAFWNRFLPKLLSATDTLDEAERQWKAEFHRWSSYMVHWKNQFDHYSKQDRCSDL
Chain of Cytochrome P450 2C19 (Homo sapiens) (P33261 whole entry, looked up): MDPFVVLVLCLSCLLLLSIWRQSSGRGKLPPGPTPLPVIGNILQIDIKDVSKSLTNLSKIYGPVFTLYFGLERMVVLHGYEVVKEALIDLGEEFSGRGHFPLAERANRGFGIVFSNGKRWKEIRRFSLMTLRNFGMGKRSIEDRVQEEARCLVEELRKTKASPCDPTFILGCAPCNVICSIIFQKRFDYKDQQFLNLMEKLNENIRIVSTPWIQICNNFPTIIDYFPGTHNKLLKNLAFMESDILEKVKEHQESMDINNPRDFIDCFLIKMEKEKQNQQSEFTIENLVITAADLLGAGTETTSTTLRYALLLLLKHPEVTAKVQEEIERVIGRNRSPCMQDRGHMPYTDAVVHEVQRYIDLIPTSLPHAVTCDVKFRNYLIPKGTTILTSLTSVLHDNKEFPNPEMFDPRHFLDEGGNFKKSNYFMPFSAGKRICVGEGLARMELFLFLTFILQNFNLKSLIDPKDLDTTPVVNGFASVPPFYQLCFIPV
Chain of Cytochrome P450 3A4 (Homo sapiens) (P08684 whole entry, looked up): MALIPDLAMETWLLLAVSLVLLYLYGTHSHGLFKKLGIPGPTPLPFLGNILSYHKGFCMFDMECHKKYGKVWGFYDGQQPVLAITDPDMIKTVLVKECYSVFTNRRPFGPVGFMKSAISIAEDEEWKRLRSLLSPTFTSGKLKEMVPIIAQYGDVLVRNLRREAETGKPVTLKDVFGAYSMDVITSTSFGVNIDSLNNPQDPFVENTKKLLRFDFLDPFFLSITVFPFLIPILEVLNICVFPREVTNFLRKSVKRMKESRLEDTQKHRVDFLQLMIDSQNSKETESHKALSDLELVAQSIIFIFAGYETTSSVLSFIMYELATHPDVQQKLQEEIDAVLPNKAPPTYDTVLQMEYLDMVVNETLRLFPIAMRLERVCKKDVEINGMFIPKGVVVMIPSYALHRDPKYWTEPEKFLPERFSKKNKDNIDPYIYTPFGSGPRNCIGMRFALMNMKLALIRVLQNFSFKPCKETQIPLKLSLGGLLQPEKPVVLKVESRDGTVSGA
Chain of Nuclear receptor subfamily 1 group I member 2 (Homo sapiens) (O75469 whole entry, looked up): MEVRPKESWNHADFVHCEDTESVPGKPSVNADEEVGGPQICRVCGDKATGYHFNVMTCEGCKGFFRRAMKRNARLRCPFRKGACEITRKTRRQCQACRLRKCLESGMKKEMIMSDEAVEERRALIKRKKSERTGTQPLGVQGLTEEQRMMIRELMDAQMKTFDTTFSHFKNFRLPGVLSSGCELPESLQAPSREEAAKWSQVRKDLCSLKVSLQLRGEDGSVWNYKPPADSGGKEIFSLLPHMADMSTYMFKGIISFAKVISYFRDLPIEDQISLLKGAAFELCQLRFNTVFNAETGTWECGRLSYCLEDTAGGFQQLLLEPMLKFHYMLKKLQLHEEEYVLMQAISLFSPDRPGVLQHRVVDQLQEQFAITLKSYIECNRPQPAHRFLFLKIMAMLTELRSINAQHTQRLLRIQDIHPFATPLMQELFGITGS
Chain of Cytochrome P450 2C9 (Homo sapiens) (P11712 whole entry, looked up): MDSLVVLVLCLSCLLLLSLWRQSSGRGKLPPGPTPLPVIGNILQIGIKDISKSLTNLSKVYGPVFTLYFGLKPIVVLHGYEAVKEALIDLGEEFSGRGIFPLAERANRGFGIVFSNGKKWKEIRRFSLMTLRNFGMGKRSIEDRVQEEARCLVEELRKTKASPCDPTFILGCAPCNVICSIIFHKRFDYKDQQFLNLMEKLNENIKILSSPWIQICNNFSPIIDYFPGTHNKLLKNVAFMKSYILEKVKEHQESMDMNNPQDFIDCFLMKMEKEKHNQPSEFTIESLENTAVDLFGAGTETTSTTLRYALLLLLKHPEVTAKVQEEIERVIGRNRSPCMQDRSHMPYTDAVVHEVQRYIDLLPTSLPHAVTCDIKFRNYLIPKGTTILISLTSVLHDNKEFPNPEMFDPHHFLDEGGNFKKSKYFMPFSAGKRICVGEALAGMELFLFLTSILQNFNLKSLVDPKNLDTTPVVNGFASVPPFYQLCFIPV
Chain of Voltage-gated inwardly rectifying potassium channel KCNH2 (Homo sapiens) (Q12809 whole entry, looked up): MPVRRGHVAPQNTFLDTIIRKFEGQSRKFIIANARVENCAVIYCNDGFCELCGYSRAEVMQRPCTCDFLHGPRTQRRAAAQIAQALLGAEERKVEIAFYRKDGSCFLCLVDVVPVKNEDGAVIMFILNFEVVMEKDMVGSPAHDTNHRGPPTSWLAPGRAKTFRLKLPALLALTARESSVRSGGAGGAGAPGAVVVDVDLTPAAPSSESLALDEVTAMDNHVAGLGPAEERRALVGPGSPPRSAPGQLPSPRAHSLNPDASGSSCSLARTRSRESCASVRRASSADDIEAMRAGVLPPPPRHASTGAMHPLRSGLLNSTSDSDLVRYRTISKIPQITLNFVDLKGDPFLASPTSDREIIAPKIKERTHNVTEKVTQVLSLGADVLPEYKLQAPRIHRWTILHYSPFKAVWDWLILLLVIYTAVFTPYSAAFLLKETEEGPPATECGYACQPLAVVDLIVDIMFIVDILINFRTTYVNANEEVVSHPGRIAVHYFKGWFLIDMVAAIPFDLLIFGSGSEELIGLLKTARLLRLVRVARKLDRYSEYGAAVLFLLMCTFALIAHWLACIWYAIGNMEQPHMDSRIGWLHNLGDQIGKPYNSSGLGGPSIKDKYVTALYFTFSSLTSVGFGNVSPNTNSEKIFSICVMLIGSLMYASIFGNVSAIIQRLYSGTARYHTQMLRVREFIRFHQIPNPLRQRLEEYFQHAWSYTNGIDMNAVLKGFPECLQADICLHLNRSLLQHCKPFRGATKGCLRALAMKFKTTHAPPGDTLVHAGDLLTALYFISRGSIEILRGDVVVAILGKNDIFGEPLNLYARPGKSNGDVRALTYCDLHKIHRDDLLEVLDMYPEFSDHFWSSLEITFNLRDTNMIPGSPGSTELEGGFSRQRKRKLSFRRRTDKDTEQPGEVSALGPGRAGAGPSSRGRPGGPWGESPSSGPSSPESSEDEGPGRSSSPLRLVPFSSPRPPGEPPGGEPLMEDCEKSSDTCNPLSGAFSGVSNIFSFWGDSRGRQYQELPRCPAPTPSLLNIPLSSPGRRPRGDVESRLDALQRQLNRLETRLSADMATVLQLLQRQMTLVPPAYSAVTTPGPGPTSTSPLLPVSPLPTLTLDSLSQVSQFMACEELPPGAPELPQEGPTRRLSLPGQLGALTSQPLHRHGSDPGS

As for `O=P(OCCCl)(OCCCl)OCCCl`, the Potency entry in [1], in assay [2], in assay [3], in [4], in assay [5] and in assay [7] was “inactive” in each case. Further, the Potency result in [8], in [9], in assay [10], in [11], in assay [14] and in assay [15] was “inactive” in each case. In addition, the Potency result was “inactive and 19.3 µM (active)” in assay [6]; 70.4 µM (active) in assay [12]; 35.3 µM (active) and 35.6 µM (active) in [13].
Take `CSc1nc(NC(C)C)nc(NC(C)C)n1`: the Potency result in assay [1], in assay [2], in [3], in [4], in assay [5] and in assay [7] was “inactive” throughout. Moreover, the Potency result in assay [8], in [9], in assay [10], in [11], in [14] and in assay [15] was “inactive” each time. Further, the Potency in assay [6] was 30.5 µM (active) and 21.7 µM (active); in assay [12], 39.8 µM (active) and 71 µM (active); in [13], 17.8 µM (active).
For the compound `O=S(=O)(O)C(F)(F)C(F)(F)C(F)(F)C(F)(F)C(F)(F)C(F)(F)C(F)(F)C(F)(F)F`, the Potency entry in assay [1], in assay [2], in assay [4], in assay [5], in [7] and in [8] was “inactive” throughout. Further, the Potency result in [9], in assay [10], in assay [11], in assay [14] and in [15] was “inactive” each time. The Potency result in assay [6] is “inactive and 54.5 µM (active)”; in [12], 42.6 µM (active) and 22.4 µM (active); in assay [16], 537 nM (active) and 502 nM (active) and 423 nM (active); in assay [13], “inactive and 50.2 µM (active)”.
For `CCCCCCCCCC(CC)c1ccc(S(=O)(=O)O)cc1` (stereo unspecified), the Potency result in [1], in assay [2], in assay [4], in assay [5], in [18] and in [7] was “inactive” in each case. The Potency entry in assay [9], in assay [10], in assay [14] and in assay [15] was “inactive” throughout. Moreover, the Potency was 61.8 µM (active) and inactive and 52.9 µM (active) in assay [3]; 57 µM (active) and 79.6 µM (active) and 47.4 µM (active) in assay [8]; “inactive and 50.2 µM (active)” in assay [11]; 40.1 µM (active) and inactive and 35.6 µM (active) in assay [12]; 63.2 µM (active) and inactive and 63.3 µM (active) in [13]. In addition, the max activation in [17] is -0.486% (inactive). Further, in [19], the call was inactive.
For the compound `COC(=O)Nc1nc2ccccc2[nH]1`, the Potency entry in assay [1], in assay [4], in assay [5], in assay [7], in assay [8] and in assay [9] was “inactive” throughout. Further, the Potency result in assay [10], in [11], in [12] and in assay [14] was “inactive” throughout. The Potency was 6.11 µM (active) and inactive in [2]; 54.5 µM (active) in [6]; “inactive and 71 µM (active)” in [16]; 11.2 µM (active) and 20 µM (active) in [13].
